Results on 34 molecules are retold here after PubChem BioAssay (NCI).

Compounds without any hit were thinned out: in the full panel of roughly 83,000, 20% have a hit.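 48-hour exposure, single concentration, 96-well plates; percent growth endpoint where 0 means no net growth. Active: below 10.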 Active and inactive are the calls of the source.

The subject of the test is COLO 205 colon. The test can be described thus: NCI-60 one-dose screen, 48 h (100 = growth as untreated, 0 = no growth, -100 = all killed). To be noted: 10 µM.
For `COC(=O)CC1CC1C1Cc2c(nc(N(C)S(C)(=O)=O)nc2C(C)C)-c2ccc(F)cc21` (centres undefined), the growth is 90.8% (inactive).

Turning to `CN1CCN(c2ccc(Nc3nc(N4CCN(S(=O)(=O)c5ccc(Cl)cc5)CC4)c4sccc4n3)cc2)CC1`, the growth is -77.9% (active).

For the molecule `Cc1ccc(-c2ccc(SCC(=O)Nc3ccc(Cl)c(C(F)(F)F)c3)nn2)cc1`, the growth is -11% (active).

Turning to `Oc1ccc(/C=C2\CCCc3cc4ccc(O)cc4[o+]c32)c(O)c1`, the growth was 50.6% (inactive).

Regarding `O=C(Nc1ccc(F)c(Cl)c1)c1cc(-c2ccc(F)cc2F)ccc1O`, the growth was 4.58% (active).

Regarding `CCN1CCN(c2ccc(NC(=O)Nc3ccc4c(c3F)CCN4c3ccnc(C(=O)NC)c3)cc2C(F)(F)F)CC1`, the growth is 120% (inactive).

As to `O=C(CS(=O)(=O)c1oc(-c2ccc(Cl)cc2)nc1S(=O)(=O)c1ccccc1)N1CCCC1`, the growth was -91% (active).

With `C=C(C)[C@@H]1CC[C@]2(C)[C@H](CC=C3[C@@H]4CC(C)(C)CC[C@]4(C(=O)N4CCOCC4)CC[C@]32C)[C@@]1(C)CCCN`, the growth is -92.8% (active).

Take `COc1ccccc1C(=O)NNC(=O)CSc1nc2c(c(=O)[nH]1)CCCC2`: the growth is 113% (inactive).

Regarding `Cc1ccc(/C(N)=N/c2sc(-c3ccccc3)nc2-c2ccccc2)cc1`, the growth was 91.1% (inactive).

In the case of `O=C(COc1ccc(NC(=O)Nc2ccc(Cl)cc2)cc1)N=Nc1c(O)[nH]c2ccc([N+](=O)[O-])cc12`, the growth is 23% (inactive).

With `COc1cc(/C=C/C(=O)c2cc(OC)c(OC)c(OC)c2)ccc1Oc1nc(Nc2ccc(F)cc2)nc(N(C)C)n1`, the growth is 7.64% (active).

Turning to `Cc1ccc(CSc2nc(-c3ccc(F)cc3)c(C#N)c(=O)[nH]2)cc1`, the growth was 131% (inactive).

Regarding `CCCn1c(O)c(N=Nc2nc(-c3cc4ccccc4oc3=O)cs2)c2cc(Br)ccc21`, the growth is 139% (inactive).

As to `CN1CCN(Cc2ccc(NC(=O)c3cncc(C#Cc4cnc5ccc(N[C@@H]6CCOC6)nn45)c3)cc2C(F)(F)F)CC1`, the growth is -65.5% (active).

With `c1ccc(C(=C(c2ccc(OCCN3CCCCC3)cc2)c2ccc(OCCN3CCCCC3)cc2)C2CCCC2)cc1`, the growth is -92.6% (active).

`Cc1ccc(-c2cc(C(=O)N=Nc3c(O)[nH]c4ccccc34)c3ccccc3n2)cc1`: the growth was -5.04% (active).

On to `N#Cc1c(NC(=O)c2ccc(C(F)(F)F)cc2)sc2c1CCC(=O)C2`, for which the growth was -95.3% (active).

As for `CCOC(=O)C1NN(c2ccc(S(N)(=O)=O)cc2)c2nc3nc(-c4cccs4)cc(-c4cccs4)c3c(=O)n21` (centres undefined), the growth was 81.1% (inactive).

In the case of `Cc1ccc(-c2cc(C(=O)N=Nc3c(O)[nH]c4ccc(Br)cc34)c3ccccc3n2)cc1`, the growth is 108% (inactive).

In the case of `CC1(c2ccccc2)NC(=O)N(CC(=O)Nc2ccc(C(=O)/C=C/c3ccc(Cl)cc3)cc2)C1=O` (centres undefined), the growth is -24.4% (active).

For the molecule `O=C(N/N=C/c1ccc(-c2cccc([N+](=O)[O-])c2)o1)c1[nH]c2ccc(Br)cc2c1-c1ccccc1`, the growth was -65.4% (active).

As for `CN(C)c1ccc(/C=C/c2nc3ccccc3c(=O)n2CC(=O)Nc2ccc(Cl)cc2)cc1`, the growth is 57.3% (inactive).

Turning to `CCCSc1nc(NC2CC2)c(C#N)c(-c2ccc(OC)cc2)n1`, the growth was 134% (inactive).

In the case of `C=C1CCC2C3(C)COC(c4c(F)cccc4F)OC3CCC2(C)C1CC(O)C1=CCOC1=O` (centres undefined), the growth was 42.4% (inactive).

Take `O=C(N=Nc1c(O)[nH]c2ccc(Br)cc12)c1ccc2nc(-c3ccccc3)[nH]c2c1`: the growth was -67.5% (active).

Consider `CS(=O)(=O)Nc1ccc(-c2ccc3c(c2)ncn3-c2ccc(NC(=O)Nc3ccc(Br)cc3)cc2)cc1`, for which the growth was -27.9% (active).

Consider `COC1=C[C@@]23CCC(=O)N2CCc2cc4c(cc2[C@H]3[C@H]1OC(=O)C(C)(C)O)OCO4`, for which the growth was 120% (inactive).

Turning to `Cc1cc(C)nc(/N=C(\N)Nc2ccc(S(=O)(=O)Nc3nc(C)cc(C)n3)cc2)n1`, the growth was 120% (inactive).

With `CC(=O)NS(=O)(=O)c1ccc(NC(=O)CSC2=NC(c3ccccc3)C(C(C)=O)=C(C)N2)cc1` (centres undefined), the growth is 126% (inactive).

`COc1cc2c3c(n(CCCNCCO)c(=O)c2cc1OC)-c1nc2c(cc1C3=O)OCO2`: the growth was 2.13% (active).

With `C/C(=C\CC/C=C(\C)CC/C=C(\C)CC[C@@H](O)C(C)(C)O)CC/C=C(\C)CC[C@@H](O)C(C)(C)O`, the growth is 41.9% (inactive).

As to `C=CC(=O)Nc1nc(-c2cccc(NS(=O)(=O)c3cccc4c(N(C)C)cccc34)c2)cs1`, the growth was -56.3% (active).

As to `O=C(Nc1ccc(Cl)c(C(F)(F)F)c1)c1cncc(C#Cc2cnc3ccc(N4CCOCC4)nn23)c1`, the growth was 11.9% (inactive).
